High-throughput results (PubChem BioAssay)
Shiga inhibitor: Shiga toxin inhibition. Vero cells, Shiga toxin protein synthesis inhibition reporter. inhibition, % at 38.7 µM. 9.2% of 290,000 active; in the data active = inhibition mostly above about 28%, no sharp cut-off; inactive = mostly below about 43%; also: 0% is about no effect
Giardia FBPA inh: inhibitors of Giardia lamblia fructose-1,6-bisphosphate aldolase; A8B2U2; purified Giardia FBPA; Potency, µM (highest dose often 59.6 µM), inactives show top-dose activity, negative = inhibition, most hits filed as inhibitors; 0.71% of 290,000 active; AID 2451; also: potency is read from the fitted curve at half-maximal effect; % is scaled to controls: 0 for no effect and ±100 for the full control effect; nearly all actives have a fitted effect of over 55% in size
Target sequence (A8B2U2 whole entry, looked up): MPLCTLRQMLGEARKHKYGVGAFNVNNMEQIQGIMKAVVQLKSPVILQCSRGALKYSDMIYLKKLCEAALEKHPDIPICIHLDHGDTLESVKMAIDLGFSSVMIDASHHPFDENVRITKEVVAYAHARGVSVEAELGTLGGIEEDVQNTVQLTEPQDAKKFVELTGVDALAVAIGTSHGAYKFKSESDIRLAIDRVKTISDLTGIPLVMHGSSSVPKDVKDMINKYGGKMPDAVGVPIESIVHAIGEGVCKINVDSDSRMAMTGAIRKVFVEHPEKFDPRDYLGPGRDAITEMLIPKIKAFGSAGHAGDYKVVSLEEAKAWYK
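Giardia FBPA (40 nM reagent) was preincubated 10 min at RT with compound (up to 57.5 uM final), then substrate plus GAPDH/TPI/NAD/arsenate coupling system with diaphorase/resazurin was added; resorufin fluorescence (525/598 nm) was read after 20 min.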
TbPYK inhibitor: blocks Trypanosoma brucei pyruvate kinase. TbPYK enzyme, Kinase-Glo Plus ATP luminescence, 45 min. Potency, µM (top dose mostly 76.8 µM), without a hit: top-dose activity, negative = inhibition, hits mostly inhibitors. 0.12% of 410,000 active; also: potency is read from the fitted curve at half-maximal effect; % is scaled to controls: 0 for no effect and ±100 for the full control effect; nearly all actives have a fitted effect of over 50% in size
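TbPYK + substrate in 50 mM TEA pH 7.2, 100 mM KCl, 10 mM MgCl2, 0.05% BSA, 0.01% Tween-20; cpd pinned; ADP 130 uM final; 45 min RT; Kinase-Glo Plus 10 min; luminescence endpoint.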
Cycloheximide cs: affects cycloheximide protein synthesis inhibition readout, counter-screen | AID 2314 | 12% of 300,000 active | max response, % | cell reporter, cycloheximide protein synthesis inhibition counterscreen; in the data active = max response mostly above about 13%, no sharp cut-off; inactive = mostly below about 14%; also: read at 38.3 µM for the half of the compounds with a filed dose; 0% is about no effect
LmPK inh: inhibitors of Leishmania mexicana pyruvate kinase | purified LmPK, Kinase-Glo ATP luminescence, 1 h | Potency, µM (series often up to 57.5 µM), for inactives: at the highest dose activity change, negative = inhibition, hits mostly inhibitors | 0.37% of 290,000 active; also: potency is read from the fitted curve at half-maximal effect; % is scaled to controls: 0 for no effect and ±100 for the full control effect
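qHTS format; LmPK 0.1 nM; substrates PEP 0.5 mM and ADP 0.1 mM. One-hour room-temperature incubation, then coupled luciferase luminescence; 0.5 nM enzyme wells mark activation.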
Sm TGR block: inhibitors of Schistosoma mansoni thioredoxin glutathione reductase. AID 485364. Potency, µM (titrated, usually from 114 µM), for the others: top-dose activity change, negative = inhibition, usual class: inhibitors. purified TGR, DTNB reduction, TNB absorbance 405 nm. Q962Y6. 3% of 360,000 active; also: potency is read from the fitted curve at half-maximal effect; % is scaled to controls: 0 for no effect and ±100 for the full control effect; nearly all actives have a fitted effect of over 60% in size
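First, TGR (20 nM dispensed) and NADPH were mixed with compound. Second, a 15 min room-temperature incubation followed. Third, further NADPH and then DTNB were added to start the reaction. Finally, TNB absorbance was monitored kinetically.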
* marks the source's active call; other numbers are inactive results; ? = inconclusive; . = no result shown; [ ] = another dose, or the depositor's remark. The sample as a whole holds a higher share of hits than the screen did. Unless noted, calls follow the shape of the dose curve; as a rule, active = well fitted curve in the direction sought with a large enough effect; inconclusive = small, poorly fitted or top-dose-only effect, or another doubt; inactive = no such curve, though single readings can be large; an effect the other way counts as inactive or inconclusive.

SMILES	Shiga inhibitor	Giardia FBPA inh	TbPYK inhibitor	Cycloheximide cs	LmPK inh	Sm TGR block
COc1cc(Cl)c(C)cc1Nc1nc2ccccc2nc1NS(=O)(=O)c1ccccc1	.	.	-4%	.	.	-2%
COc1ccccc1NC(=O)Cc1nnc(SCC(=O)c2ccc(F)cc2)n1C	-8	2%	-1%	1	11%	1%
CCOc1ccc(CNC(=O)C2CCN(S(=O)(=O)c3cn(C)cn3)CC2)cc1OC	.	.	-13%	.	.	0%
OCC1CCCN(C(=S)NCCc2ccccc2)C1 (stereo not drawn)	36	2%	-13%	33*	-1%	15%
O=[N+]([O-])c1ccccc1/C=N/N1CCN(Cc2ccccc2)CC1	.	5%	-1%	45*	4%	12%
O=C(COc1ccccc1Cl)Nc1ccc(N2CCN(C(=O)c3ccccc3)CC2)cc1	-13	.	-6%	1	-12%	4%
C=CCOC(=O)/C(=C/c1cccnc1)NC(=O)c1ccccc1	-7	5%	-13%	4	1%	9%
CC(=O)c1ccc(N2Cc3ccccc3C3(CCOCC3)C2=N)cc1	54	-13%	3%	28*	-2%	.
Cc1ccc(Cn2c(=O)n(Cc3ccc(Cl)cc3)c(=O)c3cccnc32)cc1	.	.	0%	.	.	1%
COc1ccc(OCCOC(=O)c2[nH]c(C)c(C(C)=O)c2C)cc1	30	-5%	-6%	27*	-9%	3%
CCN(Cc1ccccc1)C(=O)c1cc2c(OC)c(OC)c(OC)cc2[nH]1	-3	5%	1%	2	0%	35µM*
COc1cc(C(=O)Nc2ccc(OCc3cc(=O)n4cccc(C)c4n3)cc2)cc(OC)c1OC	.	.	13%	.	.	2%
CC(=O)Nc1ccc(CN(C)c2c(C)nc3ccc(C(=O)N4CCN(c5ccccc5)CC4)cn23)cc1	.	.	-9%	.	.	.
Cc1cccc2nc(CSc3nnc4ccccn34)cn12	59*	-16%	3%	36*	-14%	-1%
CCOC(=O)C1CCN(C(=O)CCS(=O)(=O)c2ccc3c(c2)CC(C)N3C(=O)CC)CC1 (stereo not drawn)	-6	3%	0%	-8	7%[11.5 µM]	?
O=C(Cc1cccs1)Nc1nc2c(s1)CCCC2	132*	18%	-22%	54*	-8%	-10%
Cc1cc(C)c2c(NC(=O)c3ccccc3)c(C(=O)Nc3ccc(F)cc3)sc2n1	.	.	-6%	.	.	3%
O=C(Nc1ccc(N2CCOCC2)cc1)C1CC1	44	-27%	-1%	10	-3%	-24%
CSc1ncc(CN2CCCC(C(=O)c3ccc(C(C)(C)C)cc3)C2)cn1 (stereo not drawn)	37	1%	0%	22*	1%	2%[57.1 µM]
CN(CCCC1CCCC1)C(=O)CC1C(=O)NCCN1Cc1ccc(F)cc1 (stereo not drawn)	-9	-7%	1%	-3	6%	28µM*
Oc1ccc(CN2CCCc3ccccc32)c2cccnc12	14	2%	5%	-2	20%	0.1µM*
CCn1c2c(c(=O)n3ncc(C(=O)Nc4ccc(F)cc4Cl)c13)CN(Cc1ccc(OC)cc1)CC2	.	.	?	.	.	-17%
CC(=O)c1ccc(NC(=O)C2CCCO2)cc1 (stereo not drawn)	.	-1%	5%	38*	1%	73%
O=C1CC(C(=O)Nc2cc(Cl)ccc2Cl)n2ncnc2N1 (stereo not drawn)	20	-12%	-8%	11	1%	22µM*
C=C1C(=O)OC2C[C@@]3(C)CCCC(=C)[C@@H]3CC12 (stereo partly drawn)	.	11%	.	.	.	.
SMILES	Shiga inhibitor	Giardia FBPA inh	TbPYK inhibitor	Cycloheximide cs	LmPK inh	Sm TGR block
CC1Oc2ccccc2OC1C(=O)Nc1nccs1 (stereo not drawn)	25	.	1%	18*	-1%	2%
COc1ccc(CC(=O)Nc2sc3c(c2C#N)CC(C)(C)NC3(C)C)cc1OC	-18	1%	2%	-2	-2%	89µM*
COc1ccccc1OCc1cc(C(=O)N2CCCC(OCc3cccnc3)C2)no1 (stereo not drawn)	96*	-2%	-1%	58*	2%	-29%
C/C(=N\NC(=O)c1ccc(CSc2nncn2C)cc1)c1ccc(C#N)cc1	-9	-1%	0%	-1	-4%	4%
Cc1nnc(Nc2ccccn2)c2ccccc12	39	3%	3%	1	7%	-17%
COc1ccccc1C(OC(=O)c1cccs1)C(=O)NCc1ccco1 (stereo not drawn)	40	2%	-10%	13	-3%	13µM*
Cc1ccc(C(=O)Nc2nc3c(s2)CCCC3)o1	85	-12%	-18%	22	25µM*	-13%
CC(C)Sc1nc(SCC(=O)O)c2c3c(sc2n1)COC(C)(C)C3	54*	8%	4%	43*	-1%	-1%
CC(Sc1oc(-c2cccs2)nc1S(=O)(=O)c1ccccc1)c1ccccc1 (stereo not drawn)	.	.	-10%	.	.	-7%
C/C(=N\NC(=O)C1(C)CC1(Br)Br)c1ccc(NC(=O)c2ccc(C)o2)cc1 (stereo not drawn)	54*	-4%	2%	24*	0%	0%
Cc1cccnc1C1=NOC(Cc2ccccc2)C(=O)N1CCOc1ccc(F)cc1 (stereo not drawn)	.	.	4%	.	.	.
CCOc1ccc(NC(=O)CN(C)C(=O)CN2C(=O)c3ccc([N+](=O)[O-])cc3C2=O)cc1OCC	.	.	6%	.	.	-2%
O=C(CNc1ccc2ccccc2c1)N/N=C/c1ccc([N+](=O)[O-])o1	15	-7%	-12%	3	5%	-35%
O=[N+]([O-])c1ccc(Sc2ccccn2)nc1	31	-5%	-22%	3	-2%	-19%
CCCCCCCN(CC)CCCC(O)c1ccc(NS(C)(=O)=O)cc1 (stereo not drawn)	.	.	1%	.	.	.
CN(C)c1ccc(CNC(=O)c2ccc3c(c2)N(C)C(=O)C2CCCCN32)cc1 (stereo not drawn)	.	.	-13%	.	.	-2%
COC(=O)N1CCC2(CC1)CCN(C(c1ccccc1)c1ccccc1)CC2	.	7%	-5%	.	.	.
O=C(Nc1ccc(F)cc1)c1cccc(C(=O)Nc2ccc(F)cc2)c1	-4	4%	0%	-1	5%	-17%
O=C(CCSc1ccccc1)N1CCOCC1	80*	-1%	2%	35*	-16%	-7%
CN(C(=O)CSc1nnc(C2CC2)n1C1CC1)C1(C#N)CCCCC1	.	.	-10%	.	.	0%
O=c1cc(-c2ccccc2)[nH]n1-c1nc2ccccc2s1	22	?	-4%	13	4%	-25%
Cc1ccc2sc(-c3ccc(N)cc3)nc2c1	.	.	-9%	.	.	1%
NOCc1ccccc1	36	-20%	.	32*	.	.
O=C(O)c1ccc(N=NN2CCCCC2)cc1	57	22%	2%	53*	-27%	-2%[57.1 µM]
N#CC(Cc1ccc(OC(F)F)cc1)c1nc2ccccc2[nH]1 (stereo not drawn)	66*	1%	-2%	26*	?	-10%
